We go through seven molecules from the supplement of paper PMC9262897, “Low-cost anti-mycobacterial drug discovery using engineered E. coli” (Nature Communications, 2022).

Each structure is given as a SMILES string. Structures can show the parent of a compound that is named as a salt. ± gives the standard deviation of the averaged measurements.

What all share (test): growth (OD600 after 10 h); higher = more growth (less inhibition)
Experiment [1] has as its system E. coli TESEC Alr+ wild-type control. To be noted: compound 0.1 mM; raw OD600 reference: median of DMSO wells 0.241, cell-free background 0.041. On the procedure: (§1)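 TESEC Mtb Alr E. coli, or the Alr+ wild-type control, in 384-well plates with Prestwick library compounds at 0.1 mM and 1% DMSO, across arabinose induction levels of 1E3 to 1E7 nM. Growth is read as OD600 after 10 h at 37 °C in triplicate biological replicates.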

For experiment [2], the system named is E. coli TESEC Mtb Alr. To be noted: compound 0.1 mM. The protocol:
as §1

The next experiment deals with E. coli TESEC Mtb Asd. The conditions noted are these: compound 0.1 mM. The protocol:
(§2)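 TESEC E. coli strains in which the native enzyme is deleted and replaced by arabinose-inducible Mtb Asd, DapB, CysH or TrpD, each grown in its selective medium. Strains were screened against the Prestwick library at 0.1 mM and 1% DMSO in 384-well format at low and high arabinose induction. Growth is read as OD600 after 10 h in triplicate.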

The test system of a further experiment is E. coli TESEC Mtb DapB. To be noted: compound 0.1 mM. The protocol: as §2
For experiment [3], the system named is E. coli TESEC Alr+ wild-type control. The conditions noted are these: compound 0.1 mM; raw OD600 reference: median of DMSO wells 0.49, cell-free background 0.052. On the procedure: (§3)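 TESEC Mtb Alr E. coli (ΔaraC ΔtolC ΔentC Δalr ΔdadX, arabinose-inducible Mtb Alr) or the Alr+ wild-type control strain, grown in defined M9-fructose medium without D-alanine in 96-well plates with Prestwick library compounds at 0.1 mM and 1% DMSO. Low Alr induction is 0.1 µM arabinose and high induction is 10 mM arabinose.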

Experiment [4] concerns E. coli TESEC Mtb Alr. To be noted: compound 0.1 mM. The protocol:
as §3
This is another data set of the same source.

The mark [5] stands for this setting: arabinose 1000 nM, raw OD600 reference: median of DMSO wells 0.294, cell-free background 0.041.
Setting [6] is: arabinose 10000 nM, raw OD600 reference: median of DMSO wells 0.264, cell-free background 0.041.
The mark [7] stands for this setting: arabinose 100000 nM, raw OD600 reference: median of DMSO wells 0.201, cell-free background 0.041.
[8] abbreviates: arabinose 1000000 nM, raw OD600 reference: median of DMSO wells 0.193, cell-free background 0.041.
The mark [9] stands for this setting: arabinose 10000000 nM, raw OD600 reference: median of DMSO wells 0.146, cell-free background 0.041.
[10] abbreviates: arabinose induction (level): High, raw OD600 reference: median of DMSO wells 0.331, cell-free background 0.041.
Setting [11] is: arabinose induction (level): Low, raw OD600 reference: median of DMSO wells 0.417, cell-free background 0.041.
Where [12] appears, read: arabinose induction (level): High, raw OD600 reference: median of DMSO wells […], cell-free background 0.041.
Where [13] appears, read: arabinose induction (level): Low, raw OD600 reference: median of DMSO wells 0.227, cell-free background 0.041.
[14] abbreviates: arabinose 100 nM, raw OD600 reference: median of DMSO wells 0.413, cell-free background 0.052.
Setting [15] is: arabinose 10000000 nM, raw OD600 reference: median of DMSO wells […], cell-free background 0.052.

`Clc1cc(Cl)c(OCC#CI)cc1Cl` [Haloprogin]: the growth in experiment [1] was 0.128 ± 0.027; with E. coli TESEC Mtb Alr [2] (setting [5]), 0.249 ± 0.015; in the experiment on E. coli TESEC Mtb Alr [2] (setting [6]), 0.197 ± 0.0027; in the experiment on E. coli TESEC Mtb Alr [2] (setting [7]), 0.216 ± 0.004; in the experiment with E. coli TESEC Mtb Alr [2] (setting [8]), 0.137 ± 0.0043; in the experiment on E. coli TESEC Mtb Alr [2] (setting [9]), 0.168 ± 0.0052. The growth in the experiment with E. coli TESEC Mtb Asd (setting [10]) amounted to 0.242 ± 0.037; in the experiment on E. coli TESEC Mtb Asd (setting [11]), 0.276 ± 0.095; in the experiment on E. coli TESEC Mtb DapB (setting [12]), 0.245 ± 0.04; in the experiment with E. coli TESEC Mtb DapB (setting [13]), 0.259 ± 0.018; in experiment [3] it was 0.195 ± 0.037; in the experiment on E. coli TESEC Mtb Alr [4] (setting [14]) it was 0.386 ± 0.027. In the experiment on E. coli TESEC Mtb Alr [4] (setting [15]), this molecule yielded a growth of 0.104 ± 0.0032.

For `Clc1ccc2nsnc2c1NC1=NCCN1` [Tizanidine HCl], the growth in experiment [1] was found to be 0.245 ± 0.011; with E. coli TESEC Mtb Alr [2] (setting [5]), 0.287 ± 0.017; with E. coli TESEC Mtb Alr [2] (setting [6]), 0.262 ± 0.00087; in the experiment with E. coli TESEC Mtb Alr [2] (setting [7]), 0.193 ± 0.028; with E. coli TESEC Mtb Alr [2] (setting [8]), 0.185 ± 0.0059; in the experiment with E. coli TESEC Mtb Alr [2] (setting [9]), 0.142 ± 0.0064. Further, the growth with E. coli TESEC Mtb Asd (setting [10]) amounted to 0.248 ± 0.011; in the experiment on E. coli TESEC Mtb Asd (setting [11]), 0.383 ± 0.057; with E. coli TESEC Mtb DapB (setting [12]), 0.216 ± 0.032; with E. coli TESEC Mtb DapB (setting [13]), 0.222 ± 0.022; in experiment [3], 0.623 ± 0.019; in the experiment on E. coli TESEC Mtb Alr [4] (setting [14]) it was 0.401 ± 0.0081. The molecule further returned a growth in the experiment on E. coli TESEC Mtb Alr [4] (setting [15]) of 0.325 ± 0.015.

In the case of `CC(=O)Nc1c(I)c(C(=O)N[C@H]2C(O)O[C@H](CO)[C@@H](O)[C@@H]2O)c(I)c(N(C)C(C)=O)c1I` (stereo partly specified) [Metrizamide], the growth was 0.246 ± 0.014 in experiment [1]; 0.307 ± 0.014 with E. coli TESEC Mtb Alr [2] (setting [5]); 0.273 ± 0.0038 in the experiment on E. coli TESEC Mtb Alr [2] (setting [6]); 0.238 ± 0.034 in the experiment with E. coli TESEC Mtb Alr [2] (setting [7]); 0.188 ± 0.0051 in the experiment on E. coli TESEC Mtb Alr [2] (setting [8]); 0.16 ± 0.0066 with E. coli TESEC Mtb Alr [2] (setting [9]). In addition, the growth in the experiment on E. coli TESEC Mtb Asd (setting [10]) turned out to be 0.247 ± 0.017; with E. coli TESEC Mtb Asd (setting [11]), 0.352 ± 0.0067; with E. coli TESEC Mtb DapB (setting [12]) it was 0.218 ± 0.025; with E. coli TESEC Mtb DapB (setting [13]), 0.212 ± 0.013; in experiment [3], 0.61 ± 0.014; in the experiment with E. coli TESEC Mtb Alr [4] (setting [14]) it was 0.403 ± 0.012. The molecule also gave a growth in the experiment on E. coli TESEC Mtb Alr [4] (setting [15]) of 0.334 ± 0.011.

For the molecule `C[C@]12CCC(=O)C=C1CC[C@@H]1[C@@H]2[C@@H](O)C[C@@]2(C)[C@H]1CC[C@]2(O)C(=O)CO` [Hydrocortisone base], the growth in experiment [1] amounted to 0.218 ± 0.012; in the experiment on E. coli TESEC Mtb Alr [2] (setting [5]), 0.265 ± 0.024; in the experiment with E. coli TESEC Mtb Alr [2] (setting [6]), 0.253 ± 0.0038; in the experiment on E. coli TESEC Mtb Alr [2] (setting [7]), 0.173 ± 0.026; with E. coli TESEC Mtb Alr [2] (setting [8]), 0.169 ± 0.0059; in the experiment with E. coli TESEC Mtb Alr [2] (setting [9]), 0.137 ± 0.0037. Besides, the growth in the experiment on E. coli TESEC Mtb Asd (setting [10]) was 0.294 ± 0.076; with E. coli TESEC Mtb Asd (setting [11]) it was 0.307 ± 0.074; with E. coli TESEC Mtb DapB (setting [12]), 0.183 ± 0.017; in the experiment on E. coli TESEC Mtb DapB (setting [13]), 0.209 ± 0.047; in experiment [3] it was 0.578 ± 0.1; in the experiment with E. coli TESEC Mtb Alr [4] (setting [14]), 0.407 ± 0.0089. Further, the growth in the experiment with E. coli TESEC Mtb Alr [4] (setting [15]) was 0.302 ± 0.0092.

In the case of `C[C@H]1C[C@H]2[C@@H]3CCC4=CC(=O)C=C[C@]4(C)[C@@]3(F)[C@@H](O)C[C@]2(C)[C@@]1(O)C(=O)CO` [Betamethasone], the growth in experiment [1] stood at 0.184 ± 0.0078; in the experiment on E. coli TESEC Mtb Alr [2] (setting [5]), 0.231 ± 0.031; in the experiment with E. coli TESEC Mtb Alr [2] (setting [6]), 0.256 ± 0.002; in the experiment on E. coli TESEC Mtb Alr [2] (setting [7]), 0.154 ± 0.0079; in the experiment with E. coli TESEC Mtb Alr [2] (setting [8]), 0.134 ± 0.0038; with E. coli TESEC Mtb Alr [2] (setting [9]) it was 0.131 ± 0.0027. Also, the growth with E. coli TESEC Mtb Asd (setting [10]) amounted to 0.273 ± 0.096; in the experiment with E. coli TESEC Mtb Asd (setting [11]), 0.36 ± 0.054; with E. coli TESEC Mtb DapB (setting [12]), 0.198 ± 0.033; in the experiment with E. coli TESEC Mtb DapB (setting [13]), 0.211 ± 0.064; in experiment [3] it was 0.552 ± 0.02; in the experiment with E. coli TESEC Mtb Alr [4] (setting [14]), 0.406 ± 0.0084. Moreover, the growth in the experiment on E. coli TESEC Mtb Alr [4] (setting [15]) is 0.257 ± 0.0044.

As for `COc1ccc(C(=O)NCc2cccnc2)cc1C(=O)NCc1cccnc1` [Picotamide monohydrate], the growth in experiment [1] was found to be 0.234 ± 0.013; in the experiment with E. coli TESEC Mtb Alr [2] (setting [5]) it was 0.264 ± 0.034; in the experiment with E. coli TESEC Mtb Alr [2] (setting [6]), 0.258 ± 0.0067; in the experiment with E. coli TESEC Mtb Alr [2] (setting [7]) it was 0.189 ± 0.02; in the experiment on E. coli TESEC Mtb Alr [2] (setting [8]) it was 0.161 ± 0.0041; with E. coli TESEC Mtb Alr [2] (setting [9]) it was 0.132 ± 0.0031. Moreover, the growth in the experiment on E. coli TESEC Mtb Asd (setting [10]) is 0.256 ± 0.042; in the experiment with E. coli TESEC Mtb Asd (setting [11]), 0.41 ± 0.037; with E. coli TESEC Mtb DapB (setting [12]), 0.189 ± 0.0065; in the experiment on E. coli TESEC Mtb DapB (setting [13]), 0.228 ± 0.034; in experiment [3], 0.453 ± 0.033; in the experiment on E. coli TESEC Mtb Alr [4] (setting [14]), 0.4272 ± 0.0023. The molecule further registered a growth in the experiment with E. coli TESEC Mtb Alr [4] (setting [15]) of 0.321 ± 0.024.

In the case of `CNCCC=C1c2ccccc2C=Cc2ccccc21` [Norcyclobenzaprine], the growth in experiment [1] came to 0.182 ± 0.016; in the experiment on E. coli TESEC Mtb Alr [2] (setting [5]), 0.194 ± 0.022; in the experiment with E. coli TESEC Mtb Alr [2] (setting [6]) it was 0.254 ± 0.014; with E. coli TESEC Mtb Alr [2] (setting [7]), 0.157 ± 0.0048; with E. coli TESEC Mtb Alr [2] (setting [8]), 0.0991 ± 0.0027; with E. coli TESEC Mtb Alr [2] (setting [9]), 0.111 ± 0.0032. The growth with E. coli TESEC Mtb Asd (setting [10]) is 0.204 ± 0.045; with E. coli TESEC Mtb Asd (setting [11]), 0.238 ± 0.036; with E. coli TESEC Mtb DapB (setting [12]) it was 0.186 ± 0.009; in the experiment with E. coli TESEC Mtb DapB (setting [13]), 0.21 ± 0.0089; in experiment [3] it was 0.514 ± 0.015; in the experiment with E. coli TESEC Mtb Alr [4] (setting [14]) it was 0.419 ± 0.011. The molecule further came in with a growth in the experiment with E. coli TESEC Mtb Alr [4] (setting [15]) of 0.212 ± 0.011.
